40 molecules from PubChem BioAssay (NCATS) can be followed below.

Results filed as inconclusive are left out. Activity calls are given as the source filed them. The call rests on the fitted dose curve; in most records, active means well fitted curve in either direction with a large enough effect (not every such curve was filed as active); inconclusive means small, poorly fitted or top-dose-only effect, or another doubt; inactive means flat fitted curve, though single readings scatter.

The target of the test is Mitogen-activated protein kinase 10 (Mus musculus) (UniProt Q61831). The experiment in a line: JNK3 AlphaScreen Assay (AID 530).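 Further: kinase came from lysate of stimulated human HepG2 cells.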 The settings on record: JNK3 lysate, c-Jun phosphorylation; series mostly up to 57.1 µM. An excerpt: NIH Chemical Genomics Center [NCGC]
NIH Molecular Libraries Screening Centers Network [MLSCN]
The c-jun N-terminal kinase (JNK) family are serine/threonine protein kinases that phosphorylate c-jun, a component of the transcription factor […] (AP-1). JNK kinases are members of the mitogen-activated protein kinase family including the extracellular regulated kinases and p38 kinases. Three JNK genes (JNK 1, 2, and 3) have been identified in humans so far. JNK1 and JNK2 have a broad distribution and JNK3 is primarily found in neuronal tissues and cardiac myocytes.
JNK3 has been under consideration as a target for the treatment of neurodegenerative disorders. […] JNK pathway is also involved in pathological process in a mouse model of Parkinson's disease (Xia et al., 2001).
Given these potential tissue distributions and links to neuroprotection, JNK3 inhibitors should provide useful investigational tools to study the role of this kinase in several diseases including, arthritis, stroke, myocardial infarction, ischemic injury and Parkinson's disease.
A homogeneous AlphaScreen is developed to measure the activity of JNK3. AlphaScreen is a two bead-based proximity-dependent chemical energy transfer luminescent assay platform. The phosphorylation of a biotinylated c-jun substrate by JNK3 can be detected with an antibody raised against phosphorylated c-jun. This process brings streptavidin donor beads and Protein-A acceptor beads to within a proximity range of <200 nm, and subsequently lead a chemical luminescent reaction upon exciting donor beads with 680 nm laser excitation light. Inhibition of JNK3 activity by small molecules and subsequent decrease in the antibody binding to biotinylated c-jun could attenuate or abolish this chemical luminescent reaction.
Yang DD, Kuan CY, Whitmarsh AJ, Rincon M, Zheng TS, Davis RJ, Rakic P and Flavell RA (1997) Absence of excitotoxicity-induced apoptosis in the hippocampus of mice lacking the Jnk3 gene. Nature 389:865-870. [PMID: 9349820]
Herdegen T, Claret FX, Kallunki T, Martin-Villalba A, Winter C, Hunter T, and Karin M (1998) Lasting N-terminal phosphorylation of c-Jun and activation of c-Jun N-terminal kinases after neuronal injury. J.Neurosci. 18:5124-5135. [PMID: 9651196]
Xia XG, Harding T, Weller M, Bieneman A, Uney JB and Schulz JB (2001) Gene transfer of the JNK interacting protein-1 protects dopaminergic neurons in the MPTP model of Parkinson's disease. Proc.Natl.Acad.Sci.U.S.A. 98:10433-10438.
NCGC Assay Protocol Summary:
GST-cJun (1-79) (Stratagene, La Jolla CA, #205145) was biotnylated by PerkinElmer (PerkinElmer-BioSignalInc. Montreal, Canada) and was detectable by the streptavidin Donor beads. Anti-(phospho)cJun (Ser73) antibody was from UpState (Charlottesvilles, VA, #06-659). JNK3-containing lysates were generated from HepG2 cells and pre-activated by interleukin1-beta and tumor necrosis factor alpha. All reagents were stored at -20 C before using. Phosphorylated biotinylated-GST-cJun was recognized by Anti-(phospho)cJun (Ser73) antibody and this process brings acceptor and donor beads together. Therefore JNK3 phosphorylation of cJun can be measured by Alpha reading by EnVision (PerkinElmer, Boston, MA).
The composition of kinase buffer was (in mM) 20 tris- HCl (pH 7.6) 10 MgCl2, 1 DTT, and 0.1 Na3VO4 and 0.01% Tween-20. Beads were diluted in detection buffer containing (in mM) 20 tris-HCl (pH 7.7), 20 NaCl and 80 EDTA and 0.3% BSA. The assay was performed at room temperature. All compounds were screened as titrations from 0.6 nM to 46 uM final concentration. The assay was performed in 1536-well format (white solid bottom and untreated) as follows:
Sequence,Parameter,Value,Description
1,Reagent,3 uL,Biotin-GST-cJun, Anti-(phospho)cJun and pre-activated JNK3-containing lysates
2,Compound,23 nL,Final concentration was 0.6nM to 46uM
3,Time,15 minutes,Room Temperature
4,Reagent,1 uL,ATP final concentration 10uM
6,Reagent,0.5 uL,2ng/well bead mixture
[…]
In general terms: Bead proximity is the source of the signal in Alpha formats.
For the molecule `NCCNS(=O)(=O)c1cccc2c(Cl)cccc12`, the outcome was inactive.
In the case of `CNC(=O)c1cc2c(cn1)[nH]c1ccccc12` it was “inactive”; in that of `CC(=O)N[C@@H](Cc1c[nH]c2ccccc12)C(=O)OCc1cc(C(F)(F)F)cc(C(F)(F)F)c1`, “inactive”; in that of `Nc1nc2ccc(Cl)cc2c2nc(-c3ccco3)nn12`, “inactive”.
The value for `S=C(S)N1CCCC1` was “inactive”.
The value for `CCn1c(=O)[nH]c2cc(Cl)c(Cl)cc21` was “inactive”; that for `N#Cc1cc2nc(O)c(O)nc2cc1[N+](=O)[O-]` was “inactive”; that for `Cc1nc(N=Nc2ccc(C(=O)O)cc2)c(COP(=O)(O)O)c(C=O)c1O` was “inactive”.
As for `CCN(c1nc(N)c(C(=O)N=C(N)N)nc1Cl)C(C)C`, the result was inactive.
In the case of `NC1(C(=O)O)CC1` it was “inactive”; in that of `O=C(O)C1CCNCC1`, “inactive”.
In the case of `CCCn1c(=O)c2[nH]c(-c3ccc(S(=O)(=O)O)cc3)nc2n(CCC)c1=O` it was “inactive”; in that of `O=C(O)c1cc2cc(F)ccc2[nH]1`, “inactive”; in that of `N#C/C(=C\c1ccc(O)c(O)c1)C(=O)NCCc1ccccc1`, “inactive”.
`CCCn1c(=O)c2[nH]c(C3CCCC3)nc2n(CCC)c1=O`: the outcome was inactive.
Regarding `CC(C)(CO)Cc1cc(C(C)(C)C)c(O)c(C(C)(C)C)c1`, the outcome was inactive.
In the case of `O=c1[nH]ccc2c(O)cccc12` it was “inactive”.
For the molecule `CN1CCc2cc(Cl)c(O)cc2[C@@H](c2ccccc2)C1`, the outcome was inactive.
Turning to `N=C(N)SCCN`, the outcome was inactive.
The value for `CCSC(=N)N` was “inactive”; that for `C=CC[C@H](N)C(=O)O` was “inactive”; that for `CCCCCCC/C=C\CCCCCCCCC(=O)O` was “inactive”.
In the case of `N[C@@H](Cc1c[nH]c2ccccc12)C(=O)O` it was “inactive”; in that of `COc1cc(CNC(=O)CCCCCCC(C)C)ccc1O`, “inactive”; in that of `O=c1onc2n1-c1cc(Br)ccc1OC2`, “inactive”.
In the case of `C[C@](Cc1ccc(O)c(O)c1)(NN)C(=O)O` it was “inactive”; in that of `NC(N)=NC(N)=Nc1ccccc1`, “inactive”.
In the case of `COc1ccccc1N1CCN(CCN(C(=O)c2ccc(F)cc2)c2ccccn2)CC1`, the molecule was classed as inactive.
Regarding `O=[N+]([O-])c1cccc2cn[nH]c12`, the call was inactive.
On to `COc1ccccc1N1CCN(CCCCNC(=O)c2ccc3ccccc3c2)CC1`, for which the result was inactive.
The value for `CC(C)NC[C@H](O)COc1ccc(CC(N)=O)cc1` was “inactive”; that for `N[C@@H](CS(=O)O)C(=O)O` was “inactive”; that for `NS(=O)(=O)c1cccc2c1c([N+](=O)[O-])cc1nc(O)c(O)nc12` was “inactive”.
In the case of `C#CCn1c(=O)c2c(ncn2C)n(C)c1=O`, the outcome was inactive.
In the case of `COc1ccccc1N1CCN(CCCNc2c(C)c(=O)n(C)c(=O)n2C)CC1` it was “inactive”; in that of `NC(=Nc1ccccc1)NC(=O)c1nc(Cl)c(N)nc1N`, “inactive”.
In the case of `CC[C@@H]1Cc2cc(O)ccc2C2=C1c1ccc(O)cc1C[C@H]2CC` it was “inactive”; in that of `O=C(OCCN1CCOCC1)C1(c2ccccc2)CCCCC1`, “inactive”; in that of `CCCCOC(=O)NS(=O)(=O)c1sc(CC(C)C)cc1-c1ccc(Cn2c(CC)nc3c(C)cc(C)nc32)cc1`, “inactive”.
As to `CC(=O)C(C)=O`, the outcome was inactive.
